Compounds without any hit were thinned out: in the full panel of roughly 79,000, 15% have a hit. A number with no mark means an inactive call. The source made the active and inactive calls. No stated cut-off is given here; in the data, active means growth inhibition above about 70%; inactive means the rest. Where a SMILES comes first, the peptide text is derived from it. The star is where a group is joined. Cbz = O=C(OCc1ccccc1)*
Key:
[1] = NCI Yeast Anticancer Drug Screen. Data for the rad50 strain (AID 155);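 further: 0% = growth of vehicle-only cultures of the same strain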; details: S. cerevisiae rad50 strain growth inhibition, stronger effect = higher value
Method in brief: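 Growth of the mutant yeast was measured after compound exposure and referenced to vehicle-treated cultures.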

[2] = NCI Yeast Anticancer Drug Screen. Data for the mec2-1 strain (AID 157); details: S. cerevisiae mec2-1 strain, stronger effect = higher value
Method in brief: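 Growth inhibition is read against vehicle-treated controls after compound exposure of the mec2-1 yeast strain, which is defective in DNA damage repair or cell cycle control.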

[3] = NCI Yeast Anticancer Drug Screen. Data for the sgs1 mgt1 strain (AID 161);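 further: 0% = growth of cultures given vehicle only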; details: S. cerevisiae sgs1 mgt1 strain, stronger effect = higher value
Method in brief: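 Percent growth inhibition was derived by comparing compound-exposed mutant yeast with vehicle-exposed cultures. The strain carries alterations in DNA damage repair.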

[4] = NCI Yeast Anticancer Drug Screen. Data for the cln2 rad14 strain (AID 165);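 further: 0% = growth equal to vehicle treated cultures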; details: S. cerevisiae cln2 rad14 strain, stronger effect = higher value
Method in brief: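 Growth inhibition, relative to vehicle-treated controls, is the read-out. The test organism is a yeast strain with defined genetic alterations, cln2 rad14.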

[5] = NCI Yeast Anticancer Drug Screen. Data for the bub3 strain (AID 167); details: S. cerevisiae bub3 mutant strain, stronger effect = higher value
Method in brief: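 Whole-cell yeast assay. The mutant strain was incubated with compounds, and growth inhibition was determined by comparison with vehicle-treated cells.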

[6] = NCI Yeast Anticancer Drug Screen. Data for the mlh1 rad18 strain (AID 175); details: S. cerevisiae mlh1 rad18 strain growth inhibition, stronger effect = higher value
Method in brief: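 Cells of a genetically altered yeast strain, deficient in DNA damage repair, were treated with compound. Their growth was then compared with that of vehicle-treated cultures to give inhibition.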

[7] = at 5.0 µM (retest, dose inferred, filed as 0.5)
[8] = at 50.0 µM (retest, dose inferred, filed as 5.0)

| Structure (SMILES) | growth inhibition [1, 7] | growth inhibition [1, 8] | growth inhibition ([1]; at 50.0 µM) | growth inhibition [2, 7] | growth inhibition [2, 8] | growth inhibition ([2]; at 50.0 µM) | growth inhibition [3, 7] | growth inhibition [3, 8] | growth inhibition ([3]; at 50.0 µM) | growth inhibition [4, 7] | growth inhibition [4, 8] | growth inhibition ([4]; at 50.0 µM) | growth inhibition [5, 7] | growth inhibition [5, 8] | growth inhibition ([5]; at 50.0 µM) | growth inhibition [6, 7] | growth inhibition [6, 8] | growth inhibition ([6]; at 50.0 µM) |
| --- | --- | --- | --- | --- | --- | --- | --- | --- | --- | --- | --- | --- | --- | --- | --- | --- | --- | --- |
| CCCCCCCCCC1OCC(C)O1 (configuration not stated) | 3% | 30% | 53% | 3% | 30% | 44.6% | -2% | 38% | 73.2% (active) | 6% | 17% | 4% | 7% | 36% | 7.7% | 4% | 62% | 61.2% |
| OC1OCC(OCc2ccccc2)C(OCc2ccccc2)C1OCc1ccccc1 (configuration not stated) | -4% | 61% | 97.4% (active) | -25% | 59% | 96.9% (active) | -3% | 68% | 96.7% (active) | -3% | 59% | 81.5% (active) | -5% | 51% | 97.7% (active) | 10% | 86% (active) | 98.5% (active) |
| NNc1ncc2c(n1)-c1ccccc1OC2 | 23% | 49% | 47.3% | 6% | 38% | 18.8% | 14% | 28% | 24.1% | 21% | 33% | 4.1% | 12% | 40% | -1.1% | 13% | 53% | 89.8% (active) |
| COc1ccc(/C=C2\SC(=S)N(/C=C(/C#N)C(=O)c3ccc4ccccc4c3)C2=O)cc1OC | -11% | 98% (active) | 97.4% (active) | -18% | 99% (active) | 98.5% (active) | 1% | 98% (active) | 97.2% (active) | -13% | 97% (active) | 95.3% (active) | -22% | 98% (active) | 98.6% (active) | 5% | 99% (active) | 98.3% (active) |
| C=CCOc1ccccc1C(=O)OC | 3% | 0% | -4.6% | 6% | -4% | 7.9% | -1% | -5% | 7.2% | 5% | -4% | 30.9% | -3% | -10% | -2.45% | 3% | -1% | 0.3% |
| CCCN1CCN(c2ccc([N+](=O)[O-])c3no[n+]([O-])c23)CC1 | 97% (active) | 99% (active) | 89% (active) | 97% (active) | 99% (active) | 93.3% (active) | 92% (active) | 99% (active) | 89.5% (active) | 52% | 99% (active) | 80.3% (active) | 58% | 98% (active) | 90.2% (active) | 97% (active) | 99% (active) | 88.6% (active) |
| O=C(O)c1ccc2c(O)c3ccccc3c(O)c2c1 | 3% | 72% (active) | 99.6% (active) | 1% | 41% | 99.5% (active) | 3% | 52% | 99.6% (active) | 4% | 50% | 93.5% (active) | 21% | 57% | 99.5% (active) | 5% | 65% | 99.2% (active) |
| Cc1cc(C(=O)O)c(C)c2c1sc1ccccc12 | 6% | 87% (active) | 76.8% (active) | 3% | 79% (active) | 27.2% | 12% | 82% (active) | 62.8% | -64% | 81% (active) | 42% | -11% | -14% | 51.1% | 0% | 81% (active) | 81.2% (active) |
| c1ccc(N2CCN(c3ccccc3)C2Cc2c[nH]c3ccccc23)cc1 | 30% | 98% (active) | 99.2% (active) | 19% | 99% (active) | 98.4% (active) | 25% | 98% (active) | 99.4% (active) | 17% | 99% (active) | 92.5% (active) | 61% | 98% (active) | 99.2% (active) | 61% | 99% (active) | 98.9% (active) |
| COC(=O)c1cc(-c2ccc(C)cc2)c2c(=O)n(-c3ccccc3)[nH]c2n1 | 8% | 75% (active) | 72.9% (active) | 5% | 71% (active) | 94.9% (active) | -7% | 51% | 51.1% | 11% | 87% (active) | 94.8% (active) | 4% | 69% | 92.8% (active) | -3% | 85% (active) | 85.9% (active) |
| CC(=O)c1cc(I)c(O)c2ncccc12 | 96% (active) | 99% (active) | 90.3% (active) | 93% (active) | 99% (active) | 92.5% (active) | 29% | 98% (active) | 93% (active) | 69% | 96% (active) | 88.8% (active) | 28% | 95% (active) | 89.5% (active) | 100% (active) | 100% (active) | 87.9% (active) |
| CN(C)C(=O)c1cc(Br)cc(-c2ccccc2)c1O | 4% | 77% (active) | 55.1% | 0% | 84% (active) | 73% (active) | 3% | 86% (active) | 75.8% (active) | 2% | 63% | 38.6% | 1% | 88% (active) | 87.5% (active) | -4% | 92% (active) | 51.8% |
| CSC(=S)N/N=C/c1cccc(C)n1 | 13% | 71% (active) | 95.1% (active) | 5% | 60% | 82.1% (active) | 3% | 69% | 66.2% | -8% | 26% | 67.7% | 1% | 72% (active) | 86.8% (active) | 30% | 80% (active) | 82.6% (active) |
| CC1(C)C[C@H]2C=C(C=O)[C@]34C[C@]3(C(=O)OC4O)[C@H]2C1 (some centres not stated) | 94% (active) | 99% (active) | 92.5% (active) | 98% (active) | 100% (active) | 93.6% (active) | 98% (active) | 100% (active) | 93.2% (active) | 84% (active) | 99% (active) | 92.3% (active) | 97% (active) | 100% (active) | 92.3% (active) | 96% (active) | 97% (active) | 90.7% (active) |
| C=C1C(=O)C23OC2C1CCC(=O)C1(C)CC[C@H](OC(C)=O)C(C)(C)[C@H]1CC3O (some centres not stated) | 86% (active) | 79% (active) | 99.2% (active) | 92% (active) | 31% | 100% (active) | 92% (active) | 42% | 99.5% (active) | 71% (active) | 16% | 99.2% (active) | 92% (active) | 27% | 99.2% (active) | 92% (active) | 38% | 99% (active) |
| CC(C)(C)c1cc(Cl)c(O)c(Cc2cc(C(C)(C)C)cc(Cl)c2O)c1 | 5% | 67% | 67% | 36% | 78% (active) | 72.2% (active) | -4% | 84% (active) | 82.5% (active) | 14% | 79% (active) | 82% (active) | 9% | 76% (active) | 62.5% | 52% | 85% (active) | 70.5% (active) |
| O=C(NC(Cc1ccc(O)cc1)C(=O)NC(Cc1ccccc1)C(=O)O)OCc1ccccc1 (stereo not drawn) (Cbz-Tyr-Phe-OH; configuration not given here) | -6% | -1% | -17.3% | 29% | -1% | 5.85% | -2% | 0% | 34.1% | 1% | 1% | -36.5% | -5% | -3% | -4.3% | -2% | -1% | -0.6% |
| CC(=O)c1sc(Nc2ccc(Cl)c(Cl)c2)nc1C | 8% | 35% | 95% (active) | 4% | 19% | 81% (active) | 27% | 22% | 97% (active) | 1% | 35% | 91.2% (active) | 1% | 56% | 81.8% (active) | 15% | 47% | 93.2% (active) |
| O=C(Oc1ccc(O)c2ccccc12)c1ccccc1 | 0% | 2% | 98.7% (active) | -3% | 6% | 98.6% (active) | 1% | -16% | 98.3% (active) | -7% | -5% | 98.5% (active) | -5% | 5% | 98.5% (active) | -7% | 7% | 97.2% (active) |

Reference: PubChem BioAssay (NCI)
